Measured values taken from PubChem BioAssay (NCATS).
The source made the active and inactive calls. Unless noted, calls follow the shape of the dose curve; as a rule, active = well fitted curve in the direction sought with a large enough effect; inconclusive = small, poorly fitted or top-dose-only effect, or another doubt; inactive = no such curve, though single readings can be large; an effect the other way counts as inactive or inconclusive.

Tests used:
[1] = target: Glucocorticoid receptor (Homo sapiens) (UniProt P04150); experiment: GR-GFP Redistribution (AID 450;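 active = compounds whose dose series gives a full or clear partial fitted curve of increased nuclear translocation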; also: potency is read from the fitted curve at half-maximal effect); conditions: U2OS GR-GFP nuclear translocation, laser cytometry, 2 h
[2] = target: Pyruvate kinase (Leishmania mexicana) (UniProt Q27686); experiment: qHTS Validation Assay for Inhibitors of Leishmania Mexicana Pyruvate Kinase (AID 945); conditions: purified L. mexicana pyruvate kinase, enzyme activity, E451W mutant enzyme; series mostly up to 57.5 µM
In short: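 Compounds are tested as eight-point concentration series. Reactions contain 0.2 nM LmPYK E451W, 0.5 mM PEP, 0.1 mM ADP, 7 mM MgCl2 and 50 mM KCl at pH 7.2, run 1 h at room temperature, then read by PKLight luminescence.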

[3] = target: Pyruvate kinase PKM (Homo sapiens) (UniProt P14618); experiment: qHTS Assay for Activators of Human Muscle Pyruvate Kinase (AID 954; active = well fitted curve in the direction sought with a large enough effect, not every such curve was filed as active); conditions: purified human muscle pyruvate kinase, luciferase-coupled luminescence, 1 h; series mostly up to 57.5 µM
In short: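 Screening used highly purified human pyruvate kinase M2 under submaximal activity, with PEP at its Km and ADP below Km. After an hour at room temperature, ATP was read by luciferase luminescence.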

[4] = target: Alpha-galactosidase (Coffea arabica) (UniProt Q42656); experiment: Counterscreen for Glucocerebrosidase Inhibitors: qHTS Assay for Coffee Bean alpha-Galactosidase at pH 4.5 (AID 957); conditions: purified coffee bean alpha-galactosidase, fluorogenic substrate; series mostly up to 76.9 µM
In short: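 Enzyme is added first (2 nM final), then compounds titrated from 0.7 nM to 77 uM, then 80 uM 4-methylumbelliferyl alpha-D-galactopyranoside; after 20 min at room temperature a pH 10 NaOH/glycine stop precedes fluorescence reading at 365/440 nm.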

Measured: Potency

Chain of Pyruvate kinase PKM (Homo sapiens) (P14618 whole entry, looked up): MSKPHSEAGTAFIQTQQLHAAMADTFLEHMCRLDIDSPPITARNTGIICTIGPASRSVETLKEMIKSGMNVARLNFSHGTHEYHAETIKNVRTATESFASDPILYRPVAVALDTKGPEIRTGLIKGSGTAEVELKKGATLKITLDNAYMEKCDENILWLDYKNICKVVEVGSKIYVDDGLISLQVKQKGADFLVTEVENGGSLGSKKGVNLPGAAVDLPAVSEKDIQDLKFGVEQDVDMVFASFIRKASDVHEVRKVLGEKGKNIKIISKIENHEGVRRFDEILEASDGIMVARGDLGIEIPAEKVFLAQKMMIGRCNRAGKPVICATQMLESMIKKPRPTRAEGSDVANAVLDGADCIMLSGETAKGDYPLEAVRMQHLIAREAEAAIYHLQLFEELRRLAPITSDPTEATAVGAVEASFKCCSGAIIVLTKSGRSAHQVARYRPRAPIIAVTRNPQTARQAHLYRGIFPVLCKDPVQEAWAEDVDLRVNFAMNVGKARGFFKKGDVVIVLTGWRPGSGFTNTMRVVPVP
Chain of Pyruvate kinase (Leishmania mexicana) (Q27686 2-499 E452W): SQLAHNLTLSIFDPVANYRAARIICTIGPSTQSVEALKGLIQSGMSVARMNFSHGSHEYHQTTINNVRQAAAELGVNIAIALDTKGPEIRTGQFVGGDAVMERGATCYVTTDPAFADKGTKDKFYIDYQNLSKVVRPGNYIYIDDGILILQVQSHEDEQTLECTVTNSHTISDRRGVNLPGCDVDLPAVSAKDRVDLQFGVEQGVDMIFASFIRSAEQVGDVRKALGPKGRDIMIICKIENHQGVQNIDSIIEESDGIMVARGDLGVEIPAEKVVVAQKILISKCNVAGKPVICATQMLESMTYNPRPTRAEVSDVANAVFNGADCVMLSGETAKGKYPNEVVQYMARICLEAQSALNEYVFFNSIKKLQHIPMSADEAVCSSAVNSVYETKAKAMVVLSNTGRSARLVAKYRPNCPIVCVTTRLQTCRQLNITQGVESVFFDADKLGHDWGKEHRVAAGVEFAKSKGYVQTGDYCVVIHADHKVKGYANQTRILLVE
Chain of Alpha-galactosidase (Coffea arabica) (Q42656 whole entry, looked up): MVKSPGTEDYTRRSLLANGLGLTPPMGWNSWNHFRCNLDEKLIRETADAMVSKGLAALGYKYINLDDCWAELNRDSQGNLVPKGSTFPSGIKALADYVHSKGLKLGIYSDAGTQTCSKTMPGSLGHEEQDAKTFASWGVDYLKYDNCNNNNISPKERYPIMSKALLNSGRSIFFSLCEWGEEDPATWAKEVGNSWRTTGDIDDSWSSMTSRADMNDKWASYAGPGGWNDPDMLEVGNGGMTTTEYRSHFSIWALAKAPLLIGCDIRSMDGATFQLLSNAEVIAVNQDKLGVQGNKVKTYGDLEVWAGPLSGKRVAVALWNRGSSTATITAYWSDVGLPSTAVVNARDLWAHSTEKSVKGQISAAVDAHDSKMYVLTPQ
Chain of Glucocorticoid receptor (Homo sapiens) (P04150 whole entry, looked up): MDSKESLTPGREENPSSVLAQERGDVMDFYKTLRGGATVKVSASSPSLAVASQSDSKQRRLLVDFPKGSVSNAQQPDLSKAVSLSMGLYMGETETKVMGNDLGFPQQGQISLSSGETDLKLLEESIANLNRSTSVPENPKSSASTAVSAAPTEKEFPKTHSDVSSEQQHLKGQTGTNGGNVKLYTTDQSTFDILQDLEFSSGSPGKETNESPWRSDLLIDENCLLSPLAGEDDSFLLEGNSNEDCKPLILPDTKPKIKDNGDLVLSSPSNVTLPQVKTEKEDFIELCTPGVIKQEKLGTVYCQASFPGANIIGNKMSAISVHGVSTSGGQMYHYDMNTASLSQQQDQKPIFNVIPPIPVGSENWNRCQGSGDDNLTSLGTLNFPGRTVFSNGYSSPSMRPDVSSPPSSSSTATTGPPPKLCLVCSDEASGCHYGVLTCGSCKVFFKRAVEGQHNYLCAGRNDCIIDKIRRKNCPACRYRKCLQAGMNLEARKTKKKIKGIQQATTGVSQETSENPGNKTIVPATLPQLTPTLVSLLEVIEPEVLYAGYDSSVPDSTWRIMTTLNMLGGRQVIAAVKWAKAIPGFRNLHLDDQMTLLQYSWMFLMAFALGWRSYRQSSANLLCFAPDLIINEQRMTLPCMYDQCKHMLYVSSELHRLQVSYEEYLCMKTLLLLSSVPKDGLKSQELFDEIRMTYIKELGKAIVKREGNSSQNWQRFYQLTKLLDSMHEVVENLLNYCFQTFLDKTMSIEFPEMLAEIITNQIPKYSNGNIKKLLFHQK

COc1cc(C[C@H](C)N)c(OC)cc1I
inactive: [1] > 46 µM | [2] | [3] | [4]

CCn1cnc2c(Nc3cccc(Cl)c3)nc(N[C@@H]3CCCC[C@H]3N)nc21
inactive: [1] > 46 µM | [2] | [3] | [4]

CC(C)[C@@]1(NC(=O)[C@H]2C[C@H]3c4cccc5[nH]cc(c45)C[C@@H]3N(C)C2)O[C@]2(O)[C@H]3CCCN3C(=O)[C@H](Cc3ccccc3)N2C1=O
inactive: [1] > 46 µM

Oc1ccc2c3c1O[C@@H]1c4[nH]c5c(c4C[C@@]4(O)[C@@H](C2)N(CC2CC2)CC[C@]314)C[C@]1(O)[C@@H]2Cc3ccc(O)c4c3[C@@]1(CCN2CC1CC1)[C@H]5O4
inactive: [1] > 46 µM | [2] | [3] | [4]

CC(=O)OCC1=C(C(=O)[O-])N2C(=O)[C@@H](NC(=O)CCC[C@@H](N)C(=O)[O-])[C@@H]2SC1.[Zn+2]
inactive: [1] > 46 µM | [2] | [3] | [4]

CCN(CC)c1ncnc2c1ncn2[C@@H]1O[C@@H](COP(=O)(O)OP(=O)(O)C(Br)(Br)P(=O)(O)O)[C@H](O)[C@@H]1O
inactive: [1] > 46 µM | [2] | [3] | [4]

COc1ccc2c(c1)[C@]13CCCC[C@@H]1[C@H](C2)NCC3
inactive: [1] > 46 µM | [2] | [3] | [4]

Nc1ncnc2c1ncn2[C@@H]1O[C@@H](COP(=O)(O)CP(=O)(O)OP(=O)(O)O)[C@H](O)[C@@H]1O
inactive: [1] > 46 µM | [2] | [3] | [4]

C[N+]1(C)C2CC(OC(=O)C(CO)c3ccccc3)CC1[C@@H]1O[C@H]21 (stereo not given in full)
inactive: [1] > 46 µM | [2] | [3] | [4]

C=CCN1CC[C@]23c4c5ccc(O)c4O[C@@H]2/C(=N/NC(=O)c2ccccc2)CC[C@@]3(O)[C@H]1C5
inactive: [1] > 46 µM | [2] | [3] | [4]

COc1cc([C@@H](O)CN)ccc1O
inactive: [1] > 46 µM | [2] | [3] | [4]

COc1ccc2c3c1O[C@@H]1C(=O)CC[C@@]4(O)[C@@H](C2)N(CC2CC2)CC[C@]314
inactive: [1] > 46 µM | [2] | [3] | [4]

C[C@]12CC[C@H](O)CC1=CC[C@@H]1[C@H]2CC[C@]2(C)C(=O)CC[C@H]12
inactive: [2] | [3] | [4]

O=C(O)[C@H]1[C@H](C(=O)O)[C@H]2CC[C@@H]1O2
inactive: [1] > 46 µM | [2] | [3] | [4]

CC(C)N[C@@H](C)Cc1ccc(I)cc1
inactive: [1] > 46 µM | [2] | [3] | [4]

C[C@@]12CC[C@H]3[C@@H](CCC4=C(O)C(=O)CC[C@]43C)[C@H]1CCC2=O
inactive: [1] > 46 µM | [2] | [3] | [4]

NC[C@H](O)c1cc(O)c(O)cc1F
inactive: [1] > 46 µM | [2] | [3] | [4]

O=C(Nc1cc[c]([Sb](=[O])([OH])[OH])cc1)c1ccccc1
inactive: [1] > 46 µM

COC(=O)[C@H](N)CCCN=C(N)N[N+](=O)[O-]
inactive: [1] > 46 µM | [2] | [3] | [4]

N[C@H](Cc1ccc(N(CCCl)CCCl)cc1)C(=O)O
inactive: [2] | [3] | [4]

COc1ccc2c(c1O)-c1cccc3c1[C@H](C2)N(C)CC3
inactive: [1] > 46 µM | [2] | [3] | [4]

N[C@H](Cn1cc(I)c(=O)[nH]c1=O)C(=O)O
inactive: [1] > 46 µM

CCNC(=O)[C@@H]1O[C@@H](n2cnc3c(N)ncnc32)[C@@H](O)[C@H]1O
inactive: [1] > 46 µM | [2] | [3] | [4]

C[N+]1(C)CCc2cc3c(cc2[C@@H]1[C@@H]1OC(=O)c2c1ccc1c2OCO1)OCO3
inactive: [1] > 46 µM | [2] | [3] | [4]
